# Test results as given in PubChem BioAssay.
# The source made the active and inactive calls. Unless noted, the rule behind the calls is not given here.
# How the values were obtained:
# [1] = Brca1-Bard1 BiLC signal decrease – luminescence, single concentration, counter-screen for Mdm2/MdmX interaction inhibitor project, confirmation (AID 504668); details: Brca1/Bard1 bimolecular luciferase complementation counterscreen, at 8 µM, stronger effect = higher value
# [2] = NFkB reporter suppression in cystic fibrosis bronchial cells – cell-based, uHTS hits, panel, cytotoxicity readout, dose response (AID 624344); details: CF bronchial epithelial cells, PAF-induced NFkB reporter inhibition, with PAF, run 1; at 79 µM (top of the series) unless noted
# [3] = as above; details: CF bronchial epithelial cells, PAF-induced NFkB reporter inhibition, with PAF, run 2; at 79 µM (top of the series) unless noted
# [4] = molecular target: Tumor necrosis factor receptor superfamily member 10B (Homo sapiens) (UniProt O14763); assay: viability loss of caspase-8 NB7 cells with TRAIL – with/without TRAIL, luminescence panel, confirmation (AID 651596; in the data active = activity above about 50%); details: NB7 neuroblastoma + caspase-8, TRAIL sensitization, NB7 Caspase-8, with TRAIL, mean of runs, at 10 µM, stronger effect = higher value
# [5] = as above; details: NB7 neuroblastoma + caspase-8, without TRAIL, NB7 Caspase-8, without TRAIL, mean of runs, at 10 µM
# Sequence of Tumor necrosis factor receptor superfamily member 10B (Homo sapiens) (O14763 whole entry, looked up): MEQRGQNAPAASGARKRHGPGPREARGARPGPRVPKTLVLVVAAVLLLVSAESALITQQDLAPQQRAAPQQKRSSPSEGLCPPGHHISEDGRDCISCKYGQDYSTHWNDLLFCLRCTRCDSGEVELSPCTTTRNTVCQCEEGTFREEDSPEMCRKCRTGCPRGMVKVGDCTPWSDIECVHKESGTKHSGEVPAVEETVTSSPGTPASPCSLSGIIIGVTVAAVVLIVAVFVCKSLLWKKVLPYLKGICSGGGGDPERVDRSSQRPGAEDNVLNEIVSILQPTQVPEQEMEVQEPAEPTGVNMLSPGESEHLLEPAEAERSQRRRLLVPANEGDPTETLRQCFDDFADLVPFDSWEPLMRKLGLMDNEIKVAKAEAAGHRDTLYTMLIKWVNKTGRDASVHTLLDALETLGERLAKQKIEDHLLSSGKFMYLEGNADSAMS
SMILES,inhibition [1],inhibition [2] [%],inhibition [3] [%],activity [4] [%],activity [5] [%]
COc1ccc2[nH]c3c(c2c1)CC(C)NC3=O (stereo unspecified),33.6% (active),103,112,–,–
O=[N+]([O-])c1ccc2ncnc(N3CCN(Cc4ccc5c(c4)OCO5)CC3)c2c1,24.3% (active),112,91.3,–,–
Cn1c(Oc2ccc(Cl)cc2)c(C=O)c2ccccc21,34.4% (active),104,109,–,–
CCn1c(Oc2ccccc2F)nc2c1c(=O)n(C)c(=O)n2C,23.1% (active),113,96.5,–,–
CCC(C)Oc1cc(-c2ccnc(Nc3cccc(Cl)c3)n2)ccn1 (stereo unspecified),25.4% (active),102,117,–,–
CN1CCN(c2ncnc3scc(-c4ccccc4Cl)c23)CC1,28.7% (active),113,100,–,–
COc1cccc(-c2nnc3sc(C4CCCCC4)nn23)c1,25% (active),111,104,–,–
COC1(OC)C=CC(=O)C=C1NC(=O)c1ccccc1OC(C)=O,35.6% (active),101,113,–,–
CCN(CC)S(=O)(=O)c1ccc(NC(=O)Nc2cccc(C(F)(F)F)c2)cc1,35.2% (active),114,99.2,82.6,71.3
COc1ccc(Cc2nnc(SCc3ccc([N+](=O)[O-])cc3)o2)cc1,28.9% (active),113,97.4,–,–
CCOc1cc(Br)c(Br)c(C=Nc2ccc(NC(C)=O)cc2)c1O,33.1% (active),105,115,–,–
NC(=O)N/N=C/c1c(Sc2nnnn2-c2ccccc2)nc2ccccn2c1=O,23.4% (active),103,105,–,–
O=C(/C=C/c1cccc([N+](=O)[O-])c1)n1cnc2ccccc21,24.6% (active),102,111,–,–
CCOC(=O)Nc1ccc2c(c1)N(C(=O)CCN(CC)CC)c1ccccc1S2=O (stereo unspecified),29.9% (active),102,107,–,–
COc1ccc(-c2cc(=O)oc3c(C)c(OC(=O)c4cccs4)ccc23)cc1,32.9% (active),66.8,93,–,–
COc1ccc(-c2cn[nH]c2-c2ccc(OC)cc2O)cc1,32.5% (active),103,112,–,–
Cc1ccc(NC(=O)Nc2nnc(-c3ccncc3)s2)cc1C,23.3% (active),102,114,–,–
Nc1ncnc(NCc2ccc(F)cc2)c1[N+](=O)[O-],27% (active),99,98.9,–,–
